Reference: PubChem BioAssay
Values joined by “and” are separate entries in the source; they are usually repeats but may differ in a detail not shown here. Equal entries are not always repeated. Results filed as inconclusive are left out. For part of these data: Potency and affinity values are given separately. The source holds several records for some structures; these can differ, active in one and inactive in another. Active and inactive are the calls of the source.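 The calls were made as follows, unless noted: active = compounds whose cell count with miR-34 switched on is under 0.7 times the count with it off; inactive = the rest.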

Assays:
[1] = liver-stage malaria parasite growth inhibition, primary screen, cell-based, HepG2, luciferase luminescence, HepG2 viability (AID 624349; in the data active = parasite load remaining mostly below about 12%, no sharp cut-off; inactive = mostly above about 10%;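 also: 100% = mean of DMSO negative control wells on the same plate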); settings: P. berghei liver stage in HepG2, luciferase luminescence, concentration not given here; parasite load remaining: stronger effect = lower value; viability: measured here: HepG2 viability without parasites
[2] = biological target: 6-phosphogluconate dehydrogenase, decarboxylating (Homo sapiens) (UniProt P52209); assay: 6PGD enzyme inhibitors, primary screen, biochemical, human, recombinant enzyme, NADPH absorbance (AID 1159550;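 active = at least 20% inhibition of 6-phosphogluconate dehydrogenase activity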); settings: recombinant 6PGD, NADPH absorbance 341 nm; at 10 µM; stronger effect = higher value
[3] = growth inhibition of DIPG glioma cells, dose response, cell-based, SU-DIPG-XIII, MIPE4.0, CellTiter-Glo, qHTS (AID 1347061; cut-off not given, nearly all actives have AC50 up to about 37 µM;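 also: cells exposed to compound for 48 hours before readout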); settings: SU-DIPG-XIII viability, CellTiter-Glo ATP luminescence
[4] = growth inhibition of DIPG glioma cells, dose response, cell-based, JHH-DIPG-1, MIPE4.0, CellTiter-Glo, qHTS (AID 1347062; cut-off not given, nearly all actives have AC50 up to about 27 µM;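 as to AC50: cells exposed to compound for two days before readout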); settings: JHH-DIPG-1 viability, CellTiter-Glo ATP luminescence
[5] = JHH-DIPG-1 glioma cell viability, MIPE5.0 library, CellTiter-Glo luminescence, qHTS (AID 1347067; cut-off not given, nearly all actives have AC50 up to about 26 µM;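 also: cells exposed to compound for 48 hours before readout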); settings: JHH-DIPG-1 glioma viability, CellTiter-Glo ATP luminescence
[6] = sensitizers of A549 cells to miR-34 induction, primary screen, imaging, A549 dox-inducible miR-34, nuclei and caspase counts (AID 1347080); settings: A549 miR-34 inducible, Hoechst nuclei count, 48 h
[7] = survival rescue of mitochondrial mutant cells in low glucose, primary screen, MELAS cybrids, Rieske KO mouse fibroblasts, CellTiter-Glo (AID 1508586;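 active = mean z-score across replicates of 1.96 or higher in either the MELAS or the Rieske mutant cell line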;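 also: z relative to plate mean and SD of compound and empty wells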)
[8] = biological target: NAD(+) hydrolase SARM1 (Homo sapiens) (UniProt Q6SZW1); assay: SARM1 TIR NADase inhibitors, cell lysate, NAD-Glo luminescence (AID 1508614;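 active = compound whose remaining NAD level is above about 45 nM, limit read from the data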;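 also: higher remaining NAD means stronger inhibition of SARM1 NADase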); settings: SAM-TIR HEK293T lysate NADase, at 1 µM, stronger effect = higher value
[9] = biological target: Mitogen-activated protein kinase 7 (Homo sapiens) (UniProt Q13164); assay: ERK5 transactivation activators in reporter cells, primary screen, cell-based, HTS (AID 1508626;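 active = luciferase signal above three times the same-plate solvent-only control wells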;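 also: luciferase driven by Gal4-ERK5 fusion binding five Gal4 sites before minimal TATA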); settings: HeLa Gal4-ERK5 transactivation, 18 h, at 5 µM, stronger effect = higher value
[10] = viability rescue of complex I mutant cybrids, primary screen, cell-based, galactose medium, ATP luminescence (AID 1645843;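 active = z-score of at least 1.8 in each of two replicates, scored against plate mean and spread of sample wells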;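 also: positive z means more ATP and so rescue of galactose-driven cybrid death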); settings: complex I mutant cybrid cells, 72 h, stronger effect = higher value
[11] = ICB984 medulloblastoma cell growth inhibition, synergistic combos for chromothripsis tumors, cisplatin or BGB combos (AID 1671451; call rule not given here;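 also: cells exposed for 96 hours before readout; 0% = vehicle DMSO and 100% = killing by high DMSO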); settings: ICB984 medulloblastoma cells, drug combinations, stronger effect = higher value
[12] = growth inhibition of DIPG glioma cells, dose response, cell-based, SU-DIPG-IV, MIPE4.0, CellTiter-Glo, qHTS (AID 1347063; cut-off not given, nearly all actives have AC50 up to about 30 µM;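 also: compound exposure lasted 48 hours before the viability readout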); settings: SU-DIPG-IV viability, CellTiter-Glo ATP luminescence
[13] = polyglutamine-triggered caspase-3 activation inhibitors, cell-based (AID 1583); settings: polyglutamine-induced caspase-3 activation, cell assay; stronger effect = higher value;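 tested at 10 µM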
[14] = suppressors of polyQ aggregation in yeast, 75Q-TubU reporter (AID 1593); settings: Yeast 75Q polyglutamine aggregation reporter
[15] = rescue of polyQ-huntingtin neuronal dysfunction in worms, whole organism, C. elegans mechanosensory neurons, N-terminal huntingtin (AID 1599); settings: touch response, stronger effect = higher value
[16] = inhibitors of mitochondrial cytochrome c release, biochemical, purified mitochondria (AID 1603); settings: stronger effect = lower value;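 also: mouse liver mitochondria challenged with calcium chloride; signal normalized to the plate average as 100%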
[17] = inhibitors of polyQ protein aggregation (AID 1604); settings: polyglutamine-induced protein aggregation inhibition assay; stronger effect = higher value; tested at 2.5 µM
[18] = enhancers of glutamate uptake in motor neurons, MN-1 cell line (AID 1612); settings: MN-1 motor neuron cells, stronger effect = higher value;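 also: tested at 1 µM final; 0% = mean of DMSO vehicle wells on each plate; positive means more glutamate uptake than control and negative means less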
[19] = suppressors of polyglutamine aggregation in yeast, 75Q-TubH (AID 1616); settings: S. cerevisiae 75Q-TubH polyglutamine aggregation suppression; stronger effect = higher value
[20] = stronger effect = lower value, cell number ratio, induced over uninduced
[21] = measured here: relative caspase fold change +Dox/-Dox
[22] = measured here: total cells with miR-34 induction, stronger effect = lower value
[23] = measured here: total cells without miR-34 induction
[24] = MELAS cybrid survival, CellTiter-Glo 48 h, stronger effect = higher value
[25] = Rieske KO mouse fibroblast survival, CellTiter-Glo 72 h

Sequence of 6-phosphogluconate dehydrogenase, decarboxylating (Homo sapiens) (P52209 whole entry, looked up): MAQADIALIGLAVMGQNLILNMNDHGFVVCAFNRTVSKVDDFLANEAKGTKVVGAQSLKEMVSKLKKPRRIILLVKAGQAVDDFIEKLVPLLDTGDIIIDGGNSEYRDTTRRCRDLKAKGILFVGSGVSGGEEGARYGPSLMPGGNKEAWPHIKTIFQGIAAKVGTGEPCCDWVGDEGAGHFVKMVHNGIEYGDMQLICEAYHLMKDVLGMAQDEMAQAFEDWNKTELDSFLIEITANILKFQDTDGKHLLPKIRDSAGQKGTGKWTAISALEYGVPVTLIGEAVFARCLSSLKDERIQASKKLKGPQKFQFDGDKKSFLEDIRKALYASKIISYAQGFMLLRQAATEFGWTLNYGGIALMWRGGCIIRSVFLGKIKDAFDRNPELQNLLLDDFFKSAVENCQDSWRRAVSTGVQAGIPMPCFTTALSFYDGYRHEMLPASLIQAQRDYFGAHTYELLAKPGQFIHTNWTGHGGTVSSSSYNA
Sequence of NAD(+) hydrolase SARM1 (Homo sapiens) (Q6SZW1 whole entry, looked up, the tested form may be a part): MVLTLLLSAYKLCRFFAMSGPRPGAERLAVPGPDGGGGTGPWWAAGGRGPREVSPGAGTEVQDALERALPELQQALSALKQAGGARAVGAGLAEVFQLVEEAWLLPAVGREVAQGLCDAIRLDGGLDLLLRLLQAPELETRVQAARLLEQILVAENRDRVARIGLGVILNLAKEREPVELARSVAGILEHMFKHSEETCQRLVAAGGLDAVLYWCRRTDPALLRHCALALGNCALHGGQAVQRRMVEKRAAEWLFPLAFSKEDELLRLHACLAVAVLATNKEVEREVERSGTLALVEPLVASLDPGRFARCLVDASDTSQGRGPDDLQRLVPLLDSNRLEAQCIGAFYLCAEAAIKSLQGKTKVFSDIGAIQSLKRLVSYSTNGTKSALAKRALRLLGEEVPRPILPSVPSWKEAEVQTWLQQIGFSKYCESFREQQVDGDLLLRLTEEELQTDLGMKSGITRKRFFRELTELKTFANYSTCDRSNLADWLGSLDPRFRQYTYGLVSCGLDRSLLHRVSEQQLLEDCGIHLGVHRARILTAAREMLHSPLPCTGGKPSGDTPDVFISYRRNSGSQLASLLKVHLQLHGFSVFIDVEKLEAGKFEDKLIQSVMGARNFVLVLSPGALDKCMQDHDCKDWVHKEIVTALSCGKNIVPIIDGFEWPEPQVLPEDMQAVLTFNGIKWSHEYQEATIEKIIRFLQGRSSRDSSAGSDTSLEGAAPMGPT
Sequence of Mitogen-activated protein kinase 7 (Homo sapiens) (Q13164 whole entry, looked up, the tested form may be a part): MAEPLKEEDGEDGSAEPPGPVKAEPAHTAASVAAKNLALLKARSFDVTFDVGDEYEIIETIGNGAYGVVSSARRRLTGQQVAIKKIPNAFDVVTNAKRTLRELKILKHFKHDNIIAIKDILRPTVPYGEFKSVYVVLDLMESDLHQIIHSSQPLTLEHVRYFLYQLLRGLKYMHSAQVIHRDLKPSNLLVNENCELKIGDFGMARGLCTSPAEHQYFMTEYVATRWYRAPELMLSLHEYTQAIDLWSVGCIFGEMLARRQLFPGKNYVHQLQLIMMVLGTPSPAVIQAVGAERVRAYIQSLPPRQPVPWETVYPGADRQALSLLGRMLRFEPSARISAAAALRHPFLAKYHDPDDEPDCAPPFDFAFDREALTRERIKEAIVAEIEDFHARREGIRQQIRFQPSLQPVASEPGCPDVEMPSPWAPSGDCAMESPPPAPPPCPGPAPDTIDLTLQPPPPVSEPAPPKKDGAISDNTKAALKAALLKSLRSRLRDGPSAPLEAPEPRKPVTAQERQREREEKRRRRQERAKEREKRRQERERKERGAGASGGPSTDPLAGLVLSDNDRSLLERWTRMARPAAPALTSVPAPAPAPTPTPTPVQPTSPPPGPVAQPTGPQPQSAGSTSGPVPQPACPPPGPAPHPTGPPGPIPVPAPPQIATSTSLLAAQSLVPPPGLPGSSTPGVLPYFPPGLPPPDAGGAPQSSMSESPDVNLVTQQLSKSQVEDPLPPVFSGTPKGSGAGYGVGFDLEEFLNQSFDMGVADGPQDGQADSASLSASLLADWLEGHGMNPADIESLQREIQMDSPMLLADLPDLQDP

## N=c1ccn2c(n1)O[C@H]1[C@H](O)[C@@H](CO)O[C@H]12
[1]
  parasite load remaining: 29.5% (inactive)
  viability: 73.5%
[2]
  inhibition: -4.99% (inactive)
[3]
  outcome: inactive
[4]
  outcome: inactive
[5]
  outcome: inactive
[6]; [20]
  fold change: 1.14 (inactive)
[6]; [21]
  fold change: 1
[6]; [22]
  cell count: 3040
[6]; [23]
  cell count: 2660
[7]; [24]
  z-score: -0.885 (inactive)
[7]; [25]
  z-score: -0.24
[8]
  remaining NAD: 10 nM (inactive)
[9]
  luciferase signal: 44 AU (inactive)
[10]
  z-score: -1.8 (inactive)
[11]; BGB IC20 combo, at 0.005 µM
  inhibition: -16.9%
[11]; BGB IC40 combo, at 0.005 µM
  inhibition: -39.5%
[11]; BGB IC40 combo, at 0.05 µM
  inhibition: -9.88%
[11]; at 0.5 µM
  inhibition: -19.6% (inactive)
[11]; cisplatin combo, at 0.05 µM
  inhibition: -12.9%
[11]; cisplatin combo, at 0.5 µM
  inhibition: -20.7%
[11]; cisplatin combo, at 5 µM
  inhibition: -55.6%
[11]; measured here: 5 uM single agent, at 5 µM
  inhibition: -6.48%

## COC1=C(OC)C(=O)C(C/C=C(\C)CC/C=C(\C)CC/C=C(\C)CC/C=C(\C)CC/C=C(\C)CC/C=C(\C)CC/C=C(\C)CC/C=C(\C)CC/C=C(\C)CCC=C(C)C)=C(C)C1=O
[2]
  inhibition: -47.9% (inactive)
[3]
  outcome: inactive
[4]
  outcome: inactive

## COc1cc([C@@H]2c3cc4c(cc3[C@H](O)[C@H]3COC(=O)[C@@H]23)OCO4)cc(OC)c1OC
[2]
  inhibition: 1.7% (inactive)
[4]
  AC50: 235 nM (active)
[12]
  AC50: 37.2 nM (active)
[5]
  AC50: 1050 nM (active)
[9]
  luciferase signal: 76 AU (inactive)

## O=C(O)c1cc(=O)c2ccccc2[nH]1
[13]
  inhibition: -5.47%
[14]
  score: 1.02
[15]
  rescue above control: 12.3
[16]
  cytochrome c release ratio: 0.92
[17]
  inhibition of aggregation: 69.7%
[18]
  glutamate uptake change: -1.73%
[19]
  aggregation suppression score: 0.981
[1]
  parasite load remaining: 196% (inactive)
  viability: 68.4%
[2]
  inhibition: 9.19% (inactive)
[6]; [20]
  fold change: 1.09 (inactive) and 0.962 (inactive)
[6]; [21]
  fold change: 0.635 and 0.733
[6]; [22]
  cell count: 10600 and 8100
[6]; [23]
  cell count: 9680 and 8420
[9]
  luciferase signal: 40 AU (inactive)
[10]
  z-score: 0.335 (inactive) and 0.005 (inactive)

## O=C(O)C1=CCNCC1
[13]
  inhibition: 3.63%
[14]
  score: 1.62
[15]
  rescue above control: -1.41
[16]
  cytochrome c release ratio: 1.01
[17]
  inhibition of aggregation: 45.5%
[18]
  glutamate uptake change: 8.29%
[19]
  aggregation suppression score: 1.29
[2]
  inhibition: 13% (inactive)
[6]; [20]
  fold change: 1 (inactive) and 0.973 (inactive)
[6]; [21]
  fold change: 1.35 and 1.1
[6]; [22]
  cell count: 9950 and 8720
[6]; [23]
  cell count: 9930 and 8960
[10]
  z-score: 0.645 (inactive) and -0.22 (inactive)

## CC1(C)[C@@H](O[C@H]2O[C@H](C(=O)O)[C@@H](O)[C@H](O)[C@H]2O[C@@H]2O[C@H](C(=O)O)[C@@H](O)[C@H](O)[C@H]2O)CC[C@]2(C)[C@H]3C(=O)C=C4[C@@H]5C[C@@](C)(C(=O)O)CC[C@]5(C)CC[C@@]4(C)[C@]3(C)CC[C@@H]12
[2]
  inhibition: 11% (inactive)
[3]
  outcome: inactive
[4]
  outcome: inactive
[12]
  outcome: inactive

## O=C(/C=C/c1ccc(O)c(O)c1)O[C@H](Cc1ccc(O)c(O)c1)C(=O)O
[2]
  inhibition: -3.01% (inactive)
[6]; [20]
  fold change: 0.903 (inactive) and 0.98 (inactive)
[6]; [21]
  fold change: 1.31 and 0.699
[6]; [22]
  cell count: 5220 and 9720
[6]; [23]
  cell count: 5780 and 9920
[9]
  luciferase signal: 44 AU (inactive)
[10]
  z-score: 0.02 (inactive)

## CCC[C@@H]1C[C@@H](C(=O)N[C@@H]([C@H]2O[C@H](SC)[C@H](O)[C@@H](O)[C@H]2O)[C@@H](C)O)N(C)C1
[1]
  parasite load remaining: 63.5% (inactive)
  viability: 128%
[2]
  inhibition: -15.1% (inactive)
[3]
  outcome: inactive
[4]
  outcome: inactive
[12]
  outcome: inactive
[6]; [20]
  fold change: 0.837 (inactive)
[6]; [21]
  fold change: 1.35
[6]; [22]
  cell count: 8810
[6]; [23]
  cell count: 10500
[7]; [24]
  z-score: 0.52 (inactive) and 0.4 (inactive)
[7]; [25]
  z-score: -0.069 and -0.671
[8]
  remaining NAD: 10 nM (inactive)
[9]
  luciferase signal: 64 AU (inactive)
[10]
  z-score: -0.14 (inactive)

## CCC(=O)NCC[C@@H]1CCc2ccc3c(c21)CCO3
[1]
  parasite load remaining: 159% (inactive) and -0.665% (active)
  viability: 88.5% and 95.2%
[2]
  inhibition: 11.8% (inactive)
[3]
  outcome: inactive
[4]
  outcome: inactive
[12]
  outcome: inactive
[5]
  outcome: inactive
[6]; [20]
  fold change: 0.882 (inactive)
[6]; [21]
  fold change: 7.18
[6]; [22]
  cell count: 11800
[6]; [23]
  cell count: 13400
[8]
  remaining NAD: 10 nM (inactive)
[9]
  luciferase signal: 72 AU (inactive)
